From PubChem BioAssay AID720486 (Milwaukee Institute for Drug Discovery, 2013) come the findings set out here.

The list shows a part of the results. A number with no mark means an inactive call.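 The calls were made as follows: active = inhibition of at least 50%; inactive = the rest.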

For the experiment, the target named is Single-stranded DNA-binding protein (Escherichia coli (strain K12)) (UniProt P0AGE0). Kind of experiment: disruption of SSB binding to ssDNA – biochemical, fluorescence polarization, selected ChemBridge compounds, counter-screen for HCV NS3 helicase inhibitor project (AID 720486).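 Also: displacers lower Cy5 polarization so higher inhibition means more SSB displaced.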 The following applies: E. coli SSB binding Cy5-dT15, fluorescence polarization; at 100 µM; hits give high values. Background: Polarisation of emitted light reports the rotation of a fluorescent probe.
Single-stranded DNA-binding protein (Escherichia coli (strain K12)), sequence (P0AGE0 whole entry, looked up): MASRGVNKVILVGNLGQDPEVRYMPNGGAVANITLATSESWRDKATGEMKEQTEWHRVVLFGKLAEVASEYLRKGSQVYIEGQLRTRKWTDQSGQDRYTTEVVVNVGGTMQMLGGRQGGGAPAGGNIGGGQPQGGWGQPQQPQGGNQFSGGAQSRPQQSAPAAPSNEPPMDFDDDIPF

Turning to `CCOc1cc(C=C2C(=O)NC(=O)NC2=O)cc(Br)c1OCCOc1ccccc1C`, the inhibition (commonly the drop in the measured response relative to a control, in per cent) is 36.9%.
